Measurements reported in the supplement of paper PMC11732987, “Enantioselective OTUD7B fragment discovery through chemoproteomics screening and high-throughput optimisation” (Communications Chemistry, 2025).
Unmarked numbers belong to inactive results.

Each compound was assayed against T1, ALG13 (UniProt Q9NP73) (assay: log2 ratio of Biotin-Ahx-Ub-VS probe labelling (fragment/DMSO); higher = less target engagement (more negative = stronger competition), active = hit call of the paper (q ≤ 0.05, log2 ratio ≤ -1)). Conditions: compound concentration: 200 uM; treatment time: 3 h.
T1 sequence (whole entry): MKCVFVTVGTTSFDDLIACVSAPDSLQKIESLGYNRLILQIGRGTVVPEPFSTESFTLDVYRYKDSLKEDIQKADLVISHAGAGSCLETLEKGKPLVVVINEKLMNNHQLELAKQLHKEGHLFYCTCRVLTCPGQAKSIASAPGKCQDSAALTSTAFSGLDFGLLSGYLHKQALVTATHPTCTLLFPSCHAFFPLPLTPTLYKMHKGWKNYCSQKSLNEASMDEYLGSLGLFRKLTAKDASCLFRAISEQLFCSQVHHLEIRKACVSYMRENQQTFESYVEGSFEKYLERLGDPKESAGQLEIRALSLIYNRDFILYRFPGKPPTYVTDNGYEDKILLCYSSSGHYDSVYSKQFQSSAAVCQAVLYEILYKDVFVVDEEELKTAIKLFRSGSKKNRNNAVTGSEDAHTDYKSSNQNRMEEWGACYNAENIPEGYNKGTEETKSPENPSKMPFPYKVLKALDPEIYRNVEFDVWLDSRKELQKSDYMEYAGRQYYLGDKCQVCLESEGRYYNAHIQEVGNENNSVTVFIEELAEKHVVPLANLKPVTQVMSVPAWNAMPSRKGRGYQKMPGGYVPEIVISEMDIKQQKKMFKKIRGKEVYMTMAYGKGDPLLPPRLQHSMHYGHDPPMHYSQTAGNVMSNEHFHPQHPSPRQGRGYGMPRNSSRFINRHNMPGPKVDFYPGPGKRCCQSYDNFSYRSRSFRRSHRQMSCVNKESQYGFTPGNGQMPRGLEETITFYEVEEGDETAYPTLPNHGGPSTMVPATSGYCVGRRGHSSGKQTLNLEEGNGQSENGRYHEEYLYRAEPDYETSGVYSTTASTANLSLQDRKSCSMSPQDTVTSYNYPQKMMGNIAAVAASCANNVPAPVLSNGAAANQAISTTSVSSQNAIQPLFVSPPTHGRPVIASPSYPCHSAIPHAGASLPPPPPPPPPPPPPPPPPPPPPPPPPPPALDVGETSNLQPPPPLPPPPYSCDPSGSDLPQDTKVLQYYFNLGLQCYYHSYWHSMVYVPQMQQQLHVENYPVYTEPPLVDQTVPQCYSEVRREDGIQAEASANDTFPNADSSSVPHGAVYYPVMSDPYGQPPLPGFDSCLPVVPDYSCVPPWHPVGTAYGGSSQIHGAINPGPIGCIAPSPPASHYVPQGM
Procedure, shortened: (§1)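 Average log2 ratios of fragment over vehicle were obtained by unpaired t-test from global-median-normalised Spectronaut label-free quantities. Proteins with ≥2 unique peptides were included. HEK293T lysate (495 µg per sample) was treated in triplicate with fragment at 200 µM or vehicle for 3 h, then with Biotin-Ahx-Ub-VS at 0.5 µM final for 1 h, and labelled DUBs were NeutrAvidin-enriched and run by diaPASEF LC-MS/MS.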

| Compound | log2 ratio of Biotin-Ahx-Ub-VS probe labelling |
| --- | --- |
| COc1cc(Cl)c(C)cc1NC(=O)CCl | -0.216 |
| Cl.O=C(CCl)N1CCN(Cc2ccccc2)CC1 | 0.239 |
| Cc1nc(CN2CCN(C(=O)CCl)CC2)cs1 | 0.271 |
| O=C(CCl)Nc1cc(Cl)ccc1C(=O)O | -0.0259 |
| CN(C(=O)CCl)c1nc2ccccc2s1 | 0.217 |
| O=C(CCl)NCCc1cccc2ccccc12 | -0.35 |
| CCCn1nccc1NC(=O)CCl | 0.12 |
| CNC(=O)C1CCN(C(=O)CCl)CC1 | 0.0075 |
| O=C(CCl)N1CCOC(c2cccc(F)c2)C1 (stereo not given) | -0.261 |
| Cc1c(C#N)c(NC(=O)CCl)n(Cc2ccco2)c1C | 0.126 |
| O=C(CCl)N1CCC(C(=O)N2CCCCCC2)CC1 | 0.205 |
| CN1C(=O)c2ccc(NC(=O)CCl)cc2C1=O | 0.35 |
| C[C@H]1CN(C(=O)CCl)CCN1C(=O)c1cnn(C)c1.Cl | 0.134 |
| CC1(NC(=O)CCl)CCS(=O)(=O)C1 (stereo not given) | -0.0745 |
| O=C(CCl)NCc1ccc(Cl)cc1 | 0.0638 |
| O=C(CCl)Nc1ccc(N2CCCC2=O)cc1 | 0.0794 |
| Cc1ncsc1CCNC(=O)CCl | -1.18 (active) |
| Cc1cccc(C)c1NC(=O)CCl | 0.022 |

| Compound | log2 ratio of Biotin-Ahx-Ub-VS probe labelling |
| --- | --- |
| Cc1cccc(C(CNC(=O)CCl)N2CCOCC2)c1.Cl (stereo not given) | -0.0491 |
| Cc1cccc(NC(=O)CCl)c1C | 0.138 |
| Cc1cc(C2CCCN2C(=O)CCl)nn1C.Cl (stereo not given) | 0.0249 |
| O=C(CCl)N1CCCC2CCCCC21 (stereo not given) | -0.21 |
| Cc1cccc(N2CCC(NC(=O)CCl)C2=O)c1 (stereo not given) | -0.354 |
| CC(O)CC1CCN(C(=O)CCl)CC1 (stereo not given) | -0.345 |
| Cc1nc(CC2CCN(C(=O)CCl)CC2)no1 | -0.358 |
| CC1Cc2ccccc2N1C(=O)CCl (stereo not given) | -0.0487 |
| O=C(CCl)Nc1cccc(C(=O)N2CCSCC2)c1 | 0.254 |
| Cl.O=C(CCl)N1CCc2ncncc2C1 | -0.17 |
| NC(=O)C(Cc1ccccc1)NC(=O)CCl (stereo not given) | 0.0325 |
| CC(NC(=O)CCl)c1csc(-c2ccccc2)n1.Cl (stereo not given) | 0.0117 |
| Cc1ccc(CC(NC(=O)CCl)c2ccccn2)cc1.Cl (stereo not given) | -0.831 |
| O=C(CCl)N[C@H]1CCS(=O)(=O)c2ccccc21 | -0.0339 |
| O=C(CCl)NCC(=O)N1CCCC1 | 0.0112 |
| CC(C)n1nccc1NC(=O)CCl | -0.568 |
| Cc1cc(CC(C)NC(=O)CCl)n[nH]1 (stereo not given) | 0.0722 |

What follows are compounds tested against ATXN3 (UniProt P54252) in the same assay as above. Conditions: compound concentration: 200 uM; treatment time: 3 h.
ATXN3, sequence (P54252 whole entry): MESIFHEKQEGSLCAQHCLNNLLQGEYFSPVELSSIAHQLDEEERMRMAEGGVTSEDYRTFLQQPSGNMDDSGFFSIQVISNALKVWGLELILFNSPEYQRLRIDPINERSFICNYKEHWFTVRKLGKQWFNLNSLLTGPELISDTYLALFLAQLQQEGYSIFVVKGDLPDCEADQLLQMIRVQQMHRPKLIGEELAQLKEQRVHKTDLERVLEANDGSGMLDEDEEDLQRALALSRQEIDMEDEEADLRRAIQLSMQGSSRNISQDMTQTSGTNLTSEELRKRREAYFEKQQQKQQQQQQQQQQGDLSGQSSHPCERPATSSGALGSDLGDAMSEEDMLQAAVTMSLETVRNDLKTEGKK
Procedure, shortened: as §1

| Compound | log2 ratio of Biotin-Ahx-Ub-VS probe labelling |
| --- | --- |
| COc1cc(Cl)c(C)cc1NC(=O)CCl | -0.37 |
| Cl.O=C(CCl)N1CCN(Cc2ccccc2)CC1 | -0.805 |
| Cc1nc(CN2CCN(C(=O)CCl)CC2)cs1 | -0.309 |
| O=C(CCl)Nc1cc(Cl)ccc1C(=O)O | 0.182 |
| CN(C(=O)CCl)c1nc2ccccc2s1 | -0.82 |
| O=C(CCl)NCCc1cccc2ccccc12 | 0.214 |
| CCCn1nccc1NC(=O)CCl | -0.199 |
| CNC(=O)C1CCN(C(=O)CCl)CC1 | -0.0902 |
| O=C(CCl)N1CCOC(c2cccc(F)c2)C1 (stereo not given) | -2.59 (active) |
| Cc1c(C#N)c(NC(=O)CCl)n(Cc2ccco2)c1C | -0.609 |
| O=C(CCl)N1CCC(C(=O)N2CCCCCC2)CC1 | -0.407 |
| CN1C(=O)c2ccc(NC(=O)CCl)cc2C1=O | -0.464 |
| C[C@H]1CN(C(=O)CCl)CCN1C(=O)c1cnn(C)c1.Cl | -0.631 |
| CC1(NC(=O)CCl)CCS(=O)(=O)C1 (stereo not given) | -0.753 |
| O=C(CCl)NCc1ccc(Cl)cc1 | -0.168 |
| O=C(CCl)Nc1ccc(N2CCCC2=O)cc1 | 0.0787 |
| Cc1ncsc1CCNC(=O)CCl | 0.0484 |
| Cc1cccc(C)c1NC(=O)CCl | -0.224 |

| Compound | log2 ratio of Biotin-Ahx-Ub-VS probe labelling |
| --- | --- |
| Cc1cccc(C(CNC(=O)CCl)N2CCOCC2)c1.Cl (stereo not given) | 0.0164 |
| Cc1cccc(NC(=O)CCl)c1C | -0.243 |
| Cc1cc(C2CCCN2C(=O)CCl)nn1C.Cl (stereo not given) | -0.374 |
| O=C(CCl)N1CCCC2CCCCC21 (stereo not given) | -0.321 |
| Cc1cccc(N2CCC(NC(=O)CCl)C2=O)c1 (stereo not given) | -0.569 |
| CC(O)CC1CCN(C(=O)CCl)CC1 (stereo not given) | -0.291 |
| Cc1nc(CC2CCN(C(=O)CCl)CC2)no1 | -1.02 (active) |
| CC1Cc2ccccc2N1C(=O)CCl (stereo not given) | -0.989 |
| O=C(CCl)Nc1cccc(C(=O)N2CCSCC2)c1 | -0.874 |
| Cl.O=C(CCl)N1CCc2ncncc2C1 | -0.297 |
| NC(=O)C(Cc1ccccc1)NC(=O)CCl (stereo not given) | -0.279 |
| CC(NC(=O)CCl)c1csc(-c2ccccc2)n1.Cl (stereo not given) | -0.556 |
| Cc1ccc(CC(NC(=O)CCl)c2ccccn2)cc1.Cl (stereo not given) | 0.249 |
| O=C(CCl)N[C@H]1CCS(=O)(=O)c2ccccc21 | -0.224 |
| O=C(CCl)NCC(=O)N1CCCC1 | -0.179 |
| CC(C)n1nccc1NC(=O)CCl | -0.233 |
| Cc1cc(CC(C)NC(=O)CCl)n[nH]1 (stereo not given) | -0.115 |
